Inconclusive results are not listed. Where a call stands in place of a potency, no number is given. The source made the active and inactive calls. Calls follow the shape of the full dose curve.
Assay: p53 small molecule agonists, cell-based qHTS assay with human liver microsomes: qHTS cell viability counter screen (AID 1963579); also: nearly all actives have a fitted effect of over 45% in size
Details: p53RE-bla HCT-116 viability, ATP luminescence, 16 h, HLM; series mostly up to 66 µM
Description: National Center for Advancing Translational Sciences [NCATS]
Division of Preclinical Innovation [DPI]
U.S. Environmental Protection Agency [EPA]
National Institutes of Environmental Health Sciences [NIEHS]
National Toxicology Program [NTP]
U.S. Food and Drug Administration [FDA]
p53, a tumor suppressor protein, is activated following cellular insult, including DNA damage and other cellular stresses. The activation of p53 regulates cell fate by inducing DNA repair, cell cycle arrest, apoptosis, or cellular senescence. The activation of p53, therefore, is a good indicator of DNA damage and other cellular stresses. […] The activation of the reporter gene under culture conditions can be detected by fluorescence intensity. This cell line was used to screen the Tox21 10K compound library in the condition of presence of human liver microsomes and to identify agonists that activate the p53 signaling pathway after in vitro metabolic activation (Ooka et al., Archive of Toxicology 96:1975-1987, 2022).
Tox21 Assay Protocol Summary:
The p53RE-bla cells were dispensed at 4,000cells/3ul/well in 1536-well black-clear bottom plates. After the assay plates were incubated at 37 C, 5% CO2 incubator for 5 hours, 23 nL of compounds dissolved in DMSO, positive controls or DMSO only was transferred to the assay plate. Following compound addition, 3 uL of human liver microsomes (XenoTech, Kansas City, KS) at final concentration of 0.5 mg/mL and 1uL of B-Nicotinamide adenine dinucleotide 2'-phosphate (NADPH) at final concentration of 0.5 mg/mL were transferred to the assay plate. The plates were incubated at 37 C for 16 hours. 1 uL of LiveBLAzer detection mixture was added to each well and the plates were incubated at room temperature in the dark for 2 h. Fluorescence intensity at 460 and 530 nm emission and 405 nm excitation were measured by an Envision plate reader. For cell viability readout that measures cytotoxicity, 4 ul/well of CellTiter-Glo reagent was added into the assay plates using a Flying Reagent Dispenser. After 30 min incubation at room temperature, the luminescence intensity in the plates was measured using a ViewLux plate reader.
In the case of `Cn1cnc([N+](=O)[O-])c1Sc1ncnc2nc[nH]c12`, the Potency is reported as “inactive”. In the case of `O=c1[nH]c2ccc(Cl)cc2o1`, the Potency is reported as “inactive”. For `O=Cc1ccc(Cl)cc1`, the Potency was “inactive”. With `NNC(=O)c1cccc(C(=O)NN)c1` the Potency was “inactive”. With `CC(=C(CCOC(=O)C(C)C)SSC(CCOC(=O)C(C)C)=C(C)N(C=O)Cc1cnc(C)nc1N)N(C=O)Cc1cnc(C)nc1N` the Potency was “inactive”. In the case of `O=C(O)c1ccco1`, the Potency is reported as “inactive”. For `O=c1[nH]c(=O)n([C@H]2CCCO2)cc1F`, the Potency was “inactive”. With `O=S(=O)(O)c1cccc2c(S(=O)(=O)O)cccc12` the Potency was “inactive”. With `CC(=O)[O][Al][O]C(C)=O` the Potency was “inactive”. For `O=C(O)c1ccccc1OP(=O)(O)O`, the Potency was “inactive”. With `CN(C)CCC=C1c2ccccc2CCc2ccccc21` the Potency was “inactive”. For `O=Cc1ccccc1C=O`, the Potency was “inactive”. With `Clc1nc(Cl)c(Cl)c(Cl)c1Cl` the Potency was “inactive”. In the case of `COC(=O)c1ccccc1C(=O)c1ccc(OCCN2CCCCC2)cc1`, the Potency is reported as “inactive”. In the case of `CCOC(=O)c1c(C)n(C)c2ccc(O)cc12`, the Potency is reported as “inactive”. With `N#CCN(CC#N)CCN(CC#N)CC#N` the Potency was “inactive”. With `C/C=C/c1ccc(OC)c(OC)c1` the Potency was “inactive”. With `CCN(CC)CCNC(=O)c1ccc(NC(C)=O)cc1` the Potency was “inactive”. For `CO[C@H]1C=CO[C@@]2(C)Oc3c(C)c(O)c4c(O)c(c(/C=N/N5CCN(C)CC5)c(O)c4c3C2=O)NC(=O)/C(C)=C\C=C[C@H](C)[C@H](O)[C@@H](C)[C@@H](O)[C@@H](C)[C@H](OC(C)=O)[C@@H]1C`, the Potency was “inactive”. For `Cc1cn([C@H]2C[C@H](F)[C@@H](CO)O2)c(=O)[nH]c1=O`, the Potency was “inactive”. In the case of `COC(=O)c1c(Cl)c(Cl)c(C(=O)OC)c(Cl)c1Cl`, the Potency is reported as “inactive”. With `N[C@H](C(=O)O)c1ccc(O)cc1` the activity change, negative = cytotoxicity was 0.34% [at 13.5 µM] (inactive). For `C=CC(C)(CCC=C(C)C)OC=O` (stereo not given), the Potency was “inactive”. In the case of `C=C[C@H]1CN2CC[C@H]1C[C@@H]2[C@@H](O)c1ccnc2ccc(OC)cc12`, the Potency is reported as “inactive”. In the case of `C=C[Si](OC(=C)C)(OC(=C)C)OC(=C)C`, the Potency is reported as “inactive”. With `CC1=CC[C@@H](C(C)(C)O)CC1` the Potency was “inactive”. In the case of `CC(C)C(=O)Nc1cccc(C2CN3CCSC3=N2)c1` (stereo not given), the Potency is reported as “inactive”. With `CCCc1c2oc(C(=O)O)cc(=O)c2cc2c(=O)cc(C(=O)O)n(CC)c12` the Potency was “inactive”. With `Nc1ccccc1N` the Potency was “inactive”. In the case of `OCC1(CO)COCOC1`, the Potency is reported as “inactive”. With `C=C(C)[C@H]1CC=C(C)C(=O)C1` the Potency was “inactive”. In the case of `CC(C)Oc1ccc2c(=O)c(-c3ccccc3)coc2c1`, the Potency is reported as “inactive”. In the case of `Cc1ccccc1S(N)(=O)=O`, the Potency is reported as “inactive”. For `CCCCOC(=O)CCCCCCCC(=O)OCCCC`, the Potency was “inactive”. In the case of `COC(=O)Nc1ccc(Cl)c(Cl)c1`, the Potency is reported as “inactive”. In the case of `O=C1CC(c2ccc(Cl)cc2)CC(=O)N1`, the Potency is reported as “inactive”. In the case of `CC1=CCC(C(C)C)=CC1`, the Potency is reported as “inactive”. With `CCCCCC=O` the Potency was “inactive”. In the case of `NS(=O)(=O)c1cc2c(cc1Cl)NC(CC1CCCC1)NS2(=O)=O` (stereo not given), the Potency is reported as “inactive”. In the case of `CC(=O)c1ccc2c(c1)CCCC2`, the Potency is reported as “inactive”.
